Data published in PubChem BioAssay AID1159580 (chemical genetic matrix, 2015).
Out of some 5,500 compounds screened, about 2,000 (36%) were called active. Not shown: some 18% with an inconclusive outcome. The list shows a part of the results. Values without a mark were called inactive. Rule as the data show it: active = normalized growth mostly below about 0.91 (no sharp cut-off); inconclusive = no clear call, values can overlap the other calls; inactive = mostly above about 0.92.

Assay: chemical genetic growth profiling, strain panel (AID 1159580);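 also: tested at 20 µM; growth read once vehicle control cultures reached saturation at 30 °C; 1 = growth at the plate median or of vehicle wells; lower values mean less growth of the strain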
Conditions: S. cerevisiae deletion strains, growth OD
[1] = locus YHR030C, strain SLT2, hits give low values
[2] = locus YHR079C, strain IRE1, hits give low values
[3] = locus YJL095W, strain BCK1, hits give low values
[4] = locus YJR066W, strain TOR1, hits give low values
[5] = locus YLR113W, strain HOG1, hits give low values
[6] = locus YNL183C, strain NPR1, hits give low values
[7] = locus YOR231W, strain MKK1, hits give low values
[8] = locus YPL256C, strain CLN2, hits give low values

## Cc1[nH]c(C)c(Cl)c(=O)c1Cl
Locus YAL021C, strain ccr4, hits give low values
  normalized growth: 1.01
Locus YAL026C, strain drs2, hits give low values
  normalized growth: 1.01
Locus YAL030W, strain snc1, hits give low values
  normalized growth: 0.998
Locus YBL061C, strain skt5, hits give low values
  normalized growth: 1
Locus YBR009C, strain hhf1, hits give low values
  normalized growth: 1.03
Locus YBR023C, strain chs3, hits give low values
  normalized growth: 1
Locus YBR171W, strain sec66, hits give low values
  normalized growth: 1
Locus YBR231C, strain swc5, hits give low values
  normalized growth: 0.996
Locus YBR279W, strain paf1, hits give low values
  normalized growth: 0.999
Locus YCL011C, strain gbp2, hits give low values
  normalized growth: 1.01
Locus YCL016C, strain dcc1, hits give low values
  normalized growth: 0.997
Locus YCL061C, strain MRC1, hits give low values
  normalized growth: 0.998
Locus YCL069W, strain vba3, hits give low values
  normalized growth: 0.997
Locus YCR088W, strain abp1, hits give low values
  normalized growth: 1
Locus YDL005C, strain med2, hits give low values
  normalized growth: 1.01
Locus YDL040C, strain nat1, hits give low values
  normalized growth: 1
Locus YDR001C, strain nth1, hits give low values
  normalized growth: 0.994
Locus YDR069C, strain doa4, hits give low values
  normalized growth: 1.02
Locus YDR137W, strain rgp1, hits give low values
  normalized growth: 1.01
Locus YDR159W, strain sac3, hits give low values
  normalized growth: 0.981
Locus YDR195W, strain ref2
  normalized growth: 0.962
Locus YDR297W, strain sur2, hits give low values
  normalized growth: 1.01
Locus YDR334W, strain swr1, hits give low values
  normalized growth: 1
Locus YDR335W, strain msn5, hits give low values
  normalized growth: 1
Locus YDR392W, strain spt3, hits give low values
  normalized growth: 1.03
Locus YEL003W, strain gim4, hits give low values
  normalized growth: 1.01
Locus YEL037C, strain rad23, hits give low values
  normalized growth: 0.999
Locus YEL061C, strain CIN8 (second series), hits give low values
  normalized growth: 1.01
Locus YER015W, strain faa2, hits give low values
  normalized growth: 0.999
Locus YER016W, strain bim1, hits give low values
  normalized growth: 0.995
Locus YER111C, strain swi4, hits give low values
  normalized growth: 0.999
Locus YER155C, strain BEM2 (second series), hits give low values
  normalized growth: 1.01
Locus YFR010W, strain ubp6, hits give low values
  normalized growth: 1.01
Locus YGL167C, strain pmr1, hits give low values
  normalized growth: 0.999
Locus YGL173C, strain kem1, hits give low values
  normalized growth: 1
Locus YGL227W, strain vid30, hits give low values
  normalized growth: 0.996
Locus YGL240W, strain doc1, hits give low values
  normalized growth: 0.998
Locus YGL253W, strain hxk2, hits give low values
  normalized growth: 1.01
Locus YHR013C, strain ard1, hits give low values
  normalized growth: 0.979
Locus YHR027C, strain rpn1, hits give low values
  normalized growth: 0.992
[1]
  normalized growth: 1.04
[2]
  normalized growth: 1.03
Locus YHR142W, strain chs7, hits give low values
  normalized growth: 1.01
Locus YJL092W, strain hpr5, hits give low values
  normalized growth: 0.996
Locus YJL095W, strain BCK1 (second series), hits give low values
  normalized growth: 0.998
[3]
  normalized growth: 0.983
Locus YJL115W, strain asf1, hits give low values
  normalized growth: 1.01
Locus YJL129C, strain trk1, hits give low values
  normalized growth: 0.992
Locus YJL154C, strain vps35, hits give low values
  normalized growth: 0.999
Locus YJL164C, strain tpk1, hits give low values
  normalized growth: 1.01
Locus YJL166W, strain qcr8, hits give low values
  normalized growth: 1.01
[4]
  normalized growth: 0.986
Locus YKL160W, strain elf1, hits give low values
  normalized growth: 1
Locus YKR026C, strain gcn3, hits give low values
  normalized growth: 1
Locus YKR091W, strain srl3, hits give low values
  normalized growth: 1
Locus YLL001W, strain dnm1, hits give low values
  normalized growth: 1
Locus YLL026W, hits give low values
  normalized growth: 1
Locus YLL041C, strain sdh2, hits give low values
  normalized growth: 1
Locus YLR027C, strain aat2, hits give low values
  normalized growth: 1.01
[5]
  normalized growth: 0.98
Locus YLR221C, strain rsa3, hits give low values
  normalized growth: 0.997
Locus YLR258W, strain gsy2, hits give low values
  normalized growth: 0.995
Locus YLR262C, strain YPT6 (second series), hits give low values
  normalized growth: 1.03
Locus YLR320W, strain mms22, hits give low values
  normalized growth: 1
Locus YLR342W, strain FKS1, hits give low values
  normalized growth: 1
Locus YLR357W, strain rsc2, hits give low values
  normalized growth: 1
Locus YLR370C, strain arc18, hits give low values
  normalized growth: 0.998
Locus YLR384C, strain iki3, hits give low values
  normalized growth: 0.995
Locus YML120C, strain ndi1, hits give low values
  normalized growth: 1.01
Locus YMR058W, strain fet3, hits give low values
  normalized growth: 1.01
Locus YMR125W, strain sto1, hits give low values
  normalized growth: 0.994
Locus YMR129W, hits give low values
  normalized growth: 0.993
Locus YMR205C, strain PFK2, hits give low values
  normalized growth: 0.988
Locus YMR231W, strain pep5, hits give low values
  normalized growth: 0.991
Locus YNL071W, strain lat1, hits give low values
  normalized growth: 1
[6]
  normalized growth: 0.972
Locus YNL209W, strain ssb2, hits give low values
  normalized growth: 1.01
Locus YNL248C, strain rpa49, hits give low values
  normalized growth: 1.01
Locus YNL322C, strain KRE1 (second series), hits give low values
  normalized growth: 0.999
Locus YNR049C, strain mso1, hits give low values
  normalized growth: 1
Locus YOR001W, strain rrp6, hits give low values
  normalized growth: 1.01
Locus YOR070C, strain gyp1, hits give low values
  normalized growth: 1.01
Locus YOR080W, strain dia2, hits give low values
  normalized growth: 0.991
Locus YOR083W, strain WHI5, hits give low values
  normalized growth: 1.01
Locus YOR106W, strain vam3, hits give low values
  normalized growth: 1.02
[7]
  normalized growth: 0.999
Locus YOR265W, strain rbl2, hits give low values
  normalized growth: 1.01
Locus YOR270C, strain vph1, hits give low values
  normalized growth: 1
Locus YOR290C, strain snf2, hits give low values
  normalized growth: 0.999
Locus YPL051W, strain arl3, hits give low values
  normalized growth: 1.01
Locus YPL078C, strain atp4, hits give low values
  normalized growth: 1
Locus YPL106C, strain sse1, hits give low values
  normalized growth: 1
Locus YPL240C, strain hsp82, hits give low values
  normalized growth: 0.991
[8]
  normalized growth: 1.02

## CC(=O)CSc1nnc(-c2ccc(C(C)(C)C)cc2)n1-c1ccc(Cl)cc1
Locus YAR019C, strain CDC15, hits give low values
  normalized growth: 0.982
Locus YBL105C, strain PKC1, hits give low values
  normalized growth: 0.974
Locus YBR135W, strain CKS1, hits give low values
  normalized growth: 0.973
Locus YBR136W, strain MEC1, hits give low values
  normalized growth: 0.987
Locus YBR160W, strain CDC28, hits give low values
  normalized growth: 0.976
Locus YDL017W, strain CDC7, hits give low values
  normalized growth: 0.983
Locus YDL028C, strain MPS1, hits give low values
  normalized growth: 0.976
Locus YDL101C, strain DUN1, hits give low values
  normalized growth: 0.974
Locus YDL108W, strain KIN28, hits give low values
  normalized growth: 0.982
Locus YDL132W, strain cdc53, hits give low values
  normalized growth: 0.972
Locus YDL214C, strain PRR2, hits give low values
  normalized growth: 0.959
Locus YDR052C, strain DBF4, hits give low values
  normalized growth: 0.986
Locus YDR054C, strain cdc34, hits give low values
  normalized growth: 0.971
Locus YDR226W, strain ADK1, hits give low values
  normalized growth: 0.973
Locus YDR477W, strain SNF1, hits give low values
  normalized growth: 0.958
Locus YER123W, strain YCK3, hits give low values
  normalized growth: 0.953
Locus YER133W, strain GLC7, hits give low values
  normalized growth: 0.969
Locus YFL009W, strain cdc4, hits give low values
  normalized growth: 0.977
Locus YFL029C, strain CAK1, hits give low values
  normalized growth: 0.987
Locus YFR003C, strain YPI1, hits give low values
  normalized growth: 0.984
Locus YFR019W, strain FAB1, hits give low values
  normalized growth: 1
Locus YFR028C, strain CDC14, hits give low values
  normalized growth: 0.977
Locus YGR040W, strain KSS1, hits give low values
  normalized growth: 0.965
Locus YGR052W, strain FMP48, hits give low values
  normalized growth: 1.02
Locus YGR092W, strain DBF2, hits give low values
  normalized growth: 0.987
[1]
  normalized growth: 0.797 (active)
[2]
  normalized growth: 0.99
Locus YHR082C, strain KSP1, hits give low values
  normalized growth: 1.04
Locus YHR205W, strain SCH9, hits give low values
  normalized growth: 0.976
Locus YIL147C, strain SLN1, hits give low values
  normalized growth: 0.983
[3]
  normalized growth: 0.926
Locus YJL128C, strain PBS2, hits give low values
  normalized growth: 0.927
Locus YJL157C, strain FAR1, hits give low values
  normalized growth: 0.986
Locus YJR016C, strain ILV3, hits give low values
  normalized growth: 0.982
Locus YJR066W, strain TOR1 (second series), hits give low values
  normalized growth: 0.984
[4]
  normalized growth: 0.972
Locus YKL048C, strain ELM1, hits give low values
  normalized growth: 0.969
Locus YKL067W, strain YNK1, hits give low values
  normalized growth: 0.947
Locus YKL101W, strain HSL1, hits give low values
  normalized growth: 0.973
Locus YKL193C, strain SDS22, hits give low values
  normalized growth: 0.981
Locus YKL203C, strain TOR2, hits give low values
  normalized growth: 1.05
[5]
  normalized growth: 0.914
Locus YLR133W, strain CKI1, hits give low values
  normalized growth: 0.99
Locus YLR403W, strain SFP1, hits give low values
  normalized growth: 0.984
Locus YML070W, strain DAK1, hits give low values
  normalized growth: 0.97
Locus YMR001C, strain CDC5, hits give low values
  normalized growth: 0.985
Locus YMR205C, strain PFK2 (second series), hits give low values
  normalized growth: 0.97
Locus YMR277W, strain FCP1, hits give low values
  normalized growth: 0.978
Locus YNL006W, strain LST8, hits give low values
  normalized growth: 0.98
Locus YNL020C, strain ARK1, hits give low values
  normalized growth: 0.999
Locus YNL161W, strain CBK1, hits give low values
  normalized growth: 0.984
[6]
  normalized growth: 1.01
Locus YNL207W, strain RIO2, hits give low values
  normalized growth: 0.988
Locus YNL222W, strain SSU72, hits give low values
  normalized growth: 0.97
Locus YNL307C, strain MCK1 (second series), hits give low values
  normalized growth: 0.996
Locus YOL078W, strain AVO1, hits give low values
  normalized growth: 0.984
Locus YOL136C, strain PFK27, hits give low values
  normalized growth: 0.983
Locus YOR061W, strain CKA2, hits give low values
  normalized growth: 0.976
Locus YOR119C, strain RIO1, hits give low values
  normalized growth: 0.98
[7]
  normalized growth: 0.97
Locus YOR329C, strain SCD5, hits give low values
  normalized growth: 0.977
Locus YPL031C, strain PHO85, hits give low values
  normalized growth: 0.953
Locus YPL153C, strain RAD53, hits give low values
  normalized growth: 0.972
Locus YPL204W, strain HRR25, hits give low values
  normalized growth: 0.958
Locus YPL209C, strain IPL1, hits give low values
  normalized growth: 0.984
[8]
  normalized growth: 0.918
Locus YPR025C, strain CCL1, hits give low values
  normalized growth: 0.976
Locus YPR106W, strain ISR1, hits give low values
  normalized growth: 0.974
Locus YPR111W, strain DBF20, hits give low values
  normalized growth: 0.965
Strain NNK1, hits give low values
  normalized growth: 0.997
Strain TSCII, hits give low values
  normalized growth: 0.99
